Screens (PubChem BioAssay)
M1 PAM – human M1 muscarinic receptor positive allosteric modulators, primary screen, CHO-K1 cells, Fluo-8 calcium fluorescence, 1536-well | Muscarinic acetylcholine receptor M1 (Homo sapiens), P11229 | CHO-K1 hM1, ACh EC20; 0% = ACh EC20, 100% = maximal ACh | activation, % at 3 µM | 360,000 tested, 0.088% active; in the data active = activation above about 19%, passing the limit was not always enough
Target sequence (P11229 whole entry, looked up): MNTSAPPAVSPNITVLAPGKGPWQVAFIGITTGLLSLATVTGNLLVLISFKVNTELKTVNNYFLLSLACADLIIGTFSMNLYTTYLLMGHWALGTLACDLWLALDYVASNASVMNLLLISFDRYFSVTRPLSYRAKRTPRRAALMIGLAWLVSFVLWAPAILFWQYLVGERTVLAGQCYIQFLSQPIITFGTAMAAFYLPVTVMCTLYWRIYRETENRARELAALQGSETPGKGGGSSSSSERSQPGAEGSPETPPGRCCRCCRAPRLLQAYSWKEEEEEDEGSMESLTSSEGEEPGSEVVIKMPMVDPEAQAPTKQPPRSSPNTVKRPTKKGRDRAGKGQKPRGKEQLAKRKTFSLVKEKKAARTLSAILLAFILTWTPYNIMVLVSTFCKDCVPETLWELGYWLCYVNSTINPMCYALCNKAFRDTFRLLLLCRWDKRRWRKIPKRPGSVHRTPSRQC
CHO-K1 Ca antag – counter-screen for M1 antagonists: effect in parental CHO-K1 cells; ATP-induced calcium, Fluo-8 fluorescence; inhibition, % at 3 µM; 360,000 tested, 0.6% active; AID 602250;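 active = inhibition above a per-plate cutoff, the plate's mean sample inhibition plus 3 SD, cut at about 24% in these data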;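 note: 0% = DMSO plus EC80 ATP and 100% = DMSO alone without ATP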
CHO-K1 Ca PAM – nonselective calcium activators in parental CHO-K1 cells, primary screen, counter-screen for M1 PAM project, cell-based, Fluo-8 calcium fluorescence, full deck, 1536-well. ATP EC20; 0% at ATP EC20, 100% at ATP max. activation, % at 3 µM. 360,000 tested, 0.02% active. AID 602247, 2012;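 active = activation above the run cutoff, the mean activation of all test compounds plus 3 SD, cut at about 40% in these data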;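 note: peak over basal fluorescence ratio in a 140 s read after ATP addition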
M1 ag parental – counter-screen for M1 agonists: effect in parental CHO-K1 cells; Fluo-8 calcium fluorescence; scaled to maximal ATP response, vehicle zero; activation, % at 3 µM; 360,000 tested, 0.48% active; AID 602248, 2012; in the data active = activation above about 15%;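 note: untransfected CHO-K1 host cells lacking M1 receptor as counterscreen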
CHRM1 antagonist – human M1 muscarinic receptor antagonists, primary screen, CHO-K1 cells, Fluo-8 calcium fluorescence, 1536-well. Muscarinic acetylcholine receptor M1 (Homo sapiens), P11229. CHO-K1 hM1, ACh EC80 antagonist. inhibition, % at 3 µM. 360,000 tested, 1.3% active. AID 588852, 2011;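 active = percent inhibition above its own plate's cutoff, namely the mean of that plate's compound wells plus 3 SD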;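 note: peak over basal fluorescence ratio during 140 s after agonist addition; 0% = ACh EC80 plus DMSO and 100% = DMSO alone without agonist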
M1 ag – human M1 muscarinic receptor agonists, primary screen, Fluo-8 calcium fluorescence, CHO-K1 cells, HTS; Muscarinic acetylcholine receptor M1 (Homo sapiens), P11229; CHO-K1 hM1, agonist mode; 0% DMSO, 100% acetylcholine EC100; activation, % at 3 µM; 360,000 tested, 0.33% active;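 active = activation above the run's mean compound activation plus 3 SD, cut at about 16% in these data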;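 note: peak over basal fluorescence ratio within a 140 s kinetic read after compound addition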
Starred values were filed as active, the others as inactive; x = no result shown. The list is not random: actives were taken first. Their share in the collection is about 2.3%.

SMILES	M1 PAM	CHO-K1 Ca antag	CHO-K1 Ca PAM	M1 ag parental	CHRM1 antagonist	M1 ag
O=C(NCC(c1ccco1)N1CCCC1)c1ccc(S(=O)(=O)Nc2ccccc2F)cc1 (centres undefined)	-25	0	-4	3	66*	-7
CCOc1ccc(-c2c(C(=O)N/N=C/c3ccc(C)o3)nnn2-c2nonc2N)cc1	-11	-8	0	3	7	-2
Cc1cc(=O)n2c3ccccc3n(CC(O)CN3CCN(Cc4ccccc4)CC3)c2c1C#N (centres undefined)	-22	4	0	3	45*	-6
CCN1CCN(C(=O)N(c2ccccc2)c2ccccc2)CC1	-21	-9	11	1	42*	-9
Cc1c(O)ccc(/C=N/Nc2nc(-c3cccnc3)nc3ccccc23)c1O	-8	-1	4	6	32*	1
CCN1CCN(c2ccc(NC(=O)c3cccc(OCc4ccccc4)c3)cc2)CC1	-21	-1	17	1	81*	-4
Cn1c2c(c(=O)n(C)c1=O)C(C(F)(F)F)(C(F)(F)F)N=C(c1ccc(Cl)cc1)N2	-9	19	8	11	24*	5
Cc1ccc(C)c(S(=O)(=O)N2CCCOC2CNC(=O)C(=O)NCc2ccncc2)c1 (centres undefined)	10	2	10	0	-4	-8
CCN(C(=O)C1CCCN(c2ncnc3c2nc2n3CCCCC2)C1)c1cccc(Cl)c1 (centres undefined)	-7	-9	12	7	3	-1
COc1ccc(C(CC(=O)O)c2ccc3c(c2)OCO3)cc1 (centres undefined)	12	0	12	0	-11	0
CCN(Cc1nc2ccccc2c(=O)[nH]1)C(=O)COc1ccccc1-c1ccccc1	4	-19	-1	1	-2	-4
CCn1nc(C)c(CN2CCCC(CO)(Cc3cccc(Cl)c3)C2)c1C (centres undefined)	-23	-14	8	2	54*	-6
O=C(Nc1ccc(Cl)cc1)N1CCC(c2nc(-c3cccs3)no2)CC1	-14	-6	3	6	13	-9
OCCN1CCN(c2ncnc3c2ncn3[C@H]2CN(Cc3ccccc3)C[C@@H](CO)O2)CC1	7	-7	8	0	-13	-4
COc1ccc(Nc2ccnc3ccccc23)cc1	0	-9	10	0	-9	25*
Cc1cc(C)cc(NC(=O)C2CCN(S(=O)(=O)c3ccc4[nH]c(=O)ccc4c3)CC2)c1	-13	8	-4	0	20	-4
Cc1ccccc1Cn1c(C)c(C(=O)NCc2cccc(Cl)c2)sc1=O	7	-11	14	2	-8	0
CC(C)c1ccc(N=c2c([N+](=O)[O-])nn(-c3ccc4c(c3)OCCO4)n2O)cc1	-24	-12	9	9	39*	-5
Cc1c(C(=O)NCC(c2ccco2)N2CCCC2)sc2ccccc12 (centres undefined)	4	-10	23	1	-11	-6
CC(C)c1nc(SCC(=O)Nc2c[nH]c(=O)[nH]c2=O)c2cnn(-c3ccccc3)c2n1	3	41*	3	-1	7	-4
CCCCC(=O)NNC(=S)NC(=O)c1ccc(C)cc1	-2	-1	6	14	0	39*
CC(=O)N(CCCCl)C(C#N)c1ccccc1 (centres undefined)	-32	-11	13	0	25	51*
Cc1ccc(SCCC(=O)Nc2cccc(N(C)S(C)(=O)=O)c2)cc1	9	42*	-2	25*	-3	0
COc1ccccc1N/C(N)=N/c1nc(C)cc(C)n1	1	-10	24	2	-10	-5
CC(C)CN1C(=S)SC(C)(C)C1n1oc(=O)n(-c2ccccc2)c1=O (centres undefined)	-5	1	5	0	2	-9
SMILES	M1 PAM	CHO-K1 Ca antag	CHO-K1 Ca PAM	M1 ag parental	CHRM1 antagonist	M1 ag
NS(=O)(=O)c1ccc(-c2ccc(/C=N/Nc3ccc(C(=O)O)cc3)o2)cc1	8	-17	24	1	-17	0
COc1ccc(S(=O)(=O)Nc2cc3c4c(c2)CCN4C(=O)CC3)cc1	4	-7	0	0	-5	2
COC(=O)c1ccccc1NC(=O)COc1ccc2c(c1)OCO2	-4	30*	-7	2	1	-4
COCc1ccc(C(=O)N(C)CC2CCCN(CCc3ccc(OC)cc3)C2)o1 (centres undefined)	-22	-12	-4	0	52*	-5
CC1CCN(CC(O)CN2c3ccccc3Sc3ccccc32)CC1 (centres undefined)	-11	2	2	25*	8	-5
COc1ccc(NC(=O)N2CCN(C(=O)c3ccco3)CC2)c(OC)c1	9	-4	11	2	-12	-3
O=C1CC(c2ccsc2)Sc2ccccc2N1 (centres undefined)	6	7	12	20*	-6	-4
C=C1C(=O)C=C2CN(C(=O)c3ccccc3)[C@@](Cc3ccc(F)cc3)(C(=O)OC)[C@@H]12	-34	83*	-16	75*	103*	72*
COc1ccc(C(C)=O)cc1COC(=O)CNC(=O)c1ccc(Cl)cc1	5	29*	-14	11	-2	-8
CN(CC1CCCN(CCc2ccc(Cl)cc2)C1)C(=O)c1ccoc1 (centres undefined)	-13	-13	12	1	12	-7
Cc1nc2cc(NC(=O)Nc3cccc4ccccc34)ccc2n1C	6	-14	24	1	-5	-7
O=C(CSc1ccc(Cl)cc1)NC1CCCC1	9	-10	22	0	-8	-4
CC(NC(=O)Cc1ccccc1)c1cc2c(cc1Br)OCCCO2 (centres undefined)	-6	-9	24	1	13	-5
COc1ccc(N=Nc2nc3ccc(Br)cc3n2C)cc1	-3	6	-4	18*	8	17*
O=c1[nH]c(/C=C\c2cccs2)nc(O)c1[N+](=O)[O-]	10	7	12	0	-5	-7
COc1ccc(S(=O)(=O)N(CC(=O)Nc2ccc3c(c2)OCO3)c2ccccc2OC)cc1	-9	8	-6	5	31*	0
CCCCCCCCCCCCCCCC[n+]1ccc(/C=N/O)cc1	-24	-16	32	0	31*	-12
